Assay results taken from PubChem BioAssay AID463173 (ICCB-Longwood Screening Facility, Harvard Medical School, 2010).
Screen size: about 52,000 compounds; about 4,300 (8.3%) were called active. What follows is part of a selection rich in actives, with near analogues and random picks from the rest. Unmarked numbers belong to inactive results. Cut-off read from the data, not from the text of the source: active = survival mostly below about 52% (no sharp cut-off); inactive = mostly above about 56%.

tested on: DeltatarO mutant; assay: growth inhibition of S. aureus wild type versus tarO mutant, primary screen, teichoic acid synthesis inhibitors, RN4220, OD600 (AID 463173); conditions: OD600, 18 h, hits give low values, screened at 18.75 µg/mL (by protocol)

Going from `O=C(O)c1ccccc1C(=O)N1CCC(C(=O)c2ccccc2)CC1` to `COc1ccc(N2CCN(C(=O)C3CCN(S(=O)(=O)Cc4ccccc4)CC3)CC2)cc1`, the survival falls from 104% to 78%.

First: O=S1(=O)CCC(NNC(=S)Nc2ccccc2)C1 (stereo not drawn)
Second: O=C(NCc1ccco1)c1ccccc1
The survival of the first is higher: 100% for the first, 67% for the second.

Compared with `CCOCCCNC(=O)c1cc2c(=O)[nH]c3ccccc3c2n1C`, `CCOCCCN(Cc1ccco1)S(=O)(=O)c1cc2c(cc1C)NC(=O)CO2` is lower in survival: 116% for the first, 64% for the second.

`CCCCOc1ccc(S(=O)(=O)NCc2csc(-c3ccc(OC)cc3)n2)cc1` and `CCOc1ccc(C(=O)Nc2ccc(C(=O)OCc3cc(=O)n4c(C)csc4n3)cc2)cc1` are the same in survival: 88% for the first, 88% for the second.

First: CCOC(=O)c1c(S(=O)(=O)NCC(=O)Nc2ccc(C)c(N(C)C)c2)c(C)n(C)c1C
Second: Cc1cccc(NS(=O)(=O)c2ccc(Cl)c(C(=O)Nc3ccccc3C)c2)c1
The survival of the first is higher: 79% for the first, 71% for the second.

Compared with `O=C(CCn1c(=O)c2cccn2c2cccnc21)N1CCN(c2ccc(Cl)cc2)CC1`, `O=C(CCn1c(=O)c2cccn2c2cccnc21)N1CCN(c2ccc(F)cc2)CC1` is higher in survival: 53% for the first, 88% for the second.

Compared with `Cc1cccc(N2CCN(C(=O)CCn3c(=O)c4cccn4c4cccnc43)CC2)c1C`, `Cc1ccc(C)c(N2CCN(C(=O)CCn3c(=O)c4cccn4c4cccnc43)CC2)c1` is lower in survival: 59% for the first, 58% for the second.

Going from `COc1ccc(N2CCN(C(=O)CCn3c(=O)c4cccn4c4cccnc43)CC2)cc1` to `O=C(CCn1c(=O)c2cccn2c2cccnc21)N1CCN(c2ccccc2)CC1`, the survival rises from 80% to 102%.

First: O=C(C1CCN(S(=O)(=O)c2cccs2)CC1)N1CCN(c2cccc(Cl)c2)CC1
Second: O=C(O)c1ccc(NC(=O)c2cc(S(=O)(=O)N3CCCCC3)c(Cl)cc2Cl)cc1
The survival of the first is lower: 64% for the first, 165% for the second.

Going from `CCOC(=O)c1cc2c(ccn2C)n1Cc1ccc(OC(F)(F)F)cc1` to `Cc1nn(C)c2c1c(C(F)(F)F)cc(=O)n2CC(=O)NCc1ccc(OC(C)C)cc1`, the survival falls from 96% to 90%.

First: CCOC(=O)N1CCc2c(sc3c2c(=O)n(Cc2ccccc2)c(=O)n3Cc2cccc(C)c2)C1
Second: Cc1ccc(C)c(NC(=O)Cn2c(=O)n(Cc3ccc4c(c3)OCO4)c(=O)c3ccc(C(=O)NC4CCCCC4)cc32)c1
The survival of the first is lower: 83% for the first, 88% for the second.

First: CC(C)NC(=O)CCSc1ccc(Cl)cc1
Second: CC(=O)NC(C)c1nc2ccccc2n1Cc1ccccc1Cl (stereo not drawn)
The survival of the first is higher: 93% for the first, 83% for the second.

Going from `COc1ccc(N(C)C(=O)CCn2cnc3onc(-c4ccc(F)cc4)c3c2=O)c(OC)c1` to `COc1ccc(C(=O)NCc2ccc3c(c2)CCN3C(=O)c2ccc(Cl)cc2)c(OC)c1`, the survival rises from 92% to 94%.

Compared with `CC(C)Nc1nc2c(-c3cccc(Br)c3)nnn2c2ccccc12`, `CCCCNc1nc2c(-c3cccc(Br)c3)nnn2c2ccccc12` is higher in survival: 69% for the first, 101% for the second.

Compared with `CCCn1c(SCC(O)c2cccc(OC)c2)nc2ccccc21` (stereo not drawn), `CC(C)Cn1c(C2CC(=O)N(c3ccccc3Cl)C2)nc2ccccc21` (stereo not drawn) is higher in survival: 84% for the first, 101% for the second.

Compared with `Cc1nc2ccccc2c(=O)n1CC(C)C`, `Cc1cc(C)n2c(Nc3ccccc3C)c(-c3cccs3)nc2n1` is higher in survival: 64% for the first, 84% for the second.

`O=C(Nc1ccccc1)c1cc2sccc2n1Cc1ccccc1` and `Cc1ccccc1C(=O)Nc1cccc(C(=O)OCc2cc(=O)n3c(C)csc3n2)c1` are the same in survival: 87% for the first, 87% for the second.

First: COc1ccc(Cl)cc1NC(=O)C(C)n1nnc2sc3c(c2c1=O)CCCC3 (stereo not drawn)
Second: Cc1csc2nc(COC(=O)c3cccc(NC(=O)COc4ccc(Cl)cc4)c3)cc(=O)n12
The survival of the first is lower: 78% for the first, 94% for the second.

First: CC(C)CCOc1ccc(Oc2nc(N(C)C)nc(N(C)C)n2)nn1
Second: Cc1cccc(Nc2c(-c3cccs3)nc3nc(C)cc(C)n23)c1
The survival of the first is lower: 62% for the first, 151% for the second.

With `COc1cccc(C(=O)Nc2cccc(C(=O)OCc3cc(=O)n4c(C)csc4n3)c2)c1` the survival was 128%.

For `O=C(CCn1c(=O)c2cccn2c2cccnc21)N1CCN(c2cccc(Cl)c2)CC1`, the survival was 46% (active).
In the case of `Cc1ccc(Cl)cc1N1CCN(C(=O)CCn2c(=O)c3cccn3c3cccnc32)CC1`, the survival is reported as 39% (active).
For `O=C(CCn1c(=O)c2cccn2c2cccnc21)N1CCN(c2cccc(C(F)(F)F)c2)CC1`, the survival was 39% (active).
In the case of `CC(C)Cn1c(-c2cccc(Br)c2)nc2ccccc21`, the survival is reported as 21% (active).
In the case of `CC(C)Cn1c(-c2ccccc2Cl)nc2ccccc21`, the survival is reported as -2% (active).
For `CCCn1c(-c2cccc(Br)c2)nc2ccccc21`, the survival was -4% (active).
For `Cc1ccc(Nc2c(-c3cccs3)nc3nc(C)cc(C)n23)cc1`, the survival was 15% (active).
With `Cc1cccc(OCC(=O)Nc2cccc(C(=O)OCc3cc(=O)n4c(C)csc4n3)c2)c1` the survival was -5% (active).
With `Cc1csc2nc(COC(=O)c3cccc(NC(=O)c4cccc(Cl)c4)c3)cc(=O)n12` the survival was 17% (active).
